Reference: publication PMC4336329 (PLoS ONE, 2015)
The whole screen tested about 310,000 compounds, of which about 14,000 (4.5%) showed an effect of 50% or more. Effects have a minus sign here. This is one part of a sample in which strong results are shown more often than they occur.

What follows are molecules tested against human ether-à-go-go-related gene (hERG) potassium channel (human, UniProt Q12809) (assay: primary screen, population patch clamp on CHO cells stably expressing hERG; higher = less effect of the substance).
Sequence of human ether-à-go-go-related gene (hERG) potassium channel (Q12809 whole entry, looked up): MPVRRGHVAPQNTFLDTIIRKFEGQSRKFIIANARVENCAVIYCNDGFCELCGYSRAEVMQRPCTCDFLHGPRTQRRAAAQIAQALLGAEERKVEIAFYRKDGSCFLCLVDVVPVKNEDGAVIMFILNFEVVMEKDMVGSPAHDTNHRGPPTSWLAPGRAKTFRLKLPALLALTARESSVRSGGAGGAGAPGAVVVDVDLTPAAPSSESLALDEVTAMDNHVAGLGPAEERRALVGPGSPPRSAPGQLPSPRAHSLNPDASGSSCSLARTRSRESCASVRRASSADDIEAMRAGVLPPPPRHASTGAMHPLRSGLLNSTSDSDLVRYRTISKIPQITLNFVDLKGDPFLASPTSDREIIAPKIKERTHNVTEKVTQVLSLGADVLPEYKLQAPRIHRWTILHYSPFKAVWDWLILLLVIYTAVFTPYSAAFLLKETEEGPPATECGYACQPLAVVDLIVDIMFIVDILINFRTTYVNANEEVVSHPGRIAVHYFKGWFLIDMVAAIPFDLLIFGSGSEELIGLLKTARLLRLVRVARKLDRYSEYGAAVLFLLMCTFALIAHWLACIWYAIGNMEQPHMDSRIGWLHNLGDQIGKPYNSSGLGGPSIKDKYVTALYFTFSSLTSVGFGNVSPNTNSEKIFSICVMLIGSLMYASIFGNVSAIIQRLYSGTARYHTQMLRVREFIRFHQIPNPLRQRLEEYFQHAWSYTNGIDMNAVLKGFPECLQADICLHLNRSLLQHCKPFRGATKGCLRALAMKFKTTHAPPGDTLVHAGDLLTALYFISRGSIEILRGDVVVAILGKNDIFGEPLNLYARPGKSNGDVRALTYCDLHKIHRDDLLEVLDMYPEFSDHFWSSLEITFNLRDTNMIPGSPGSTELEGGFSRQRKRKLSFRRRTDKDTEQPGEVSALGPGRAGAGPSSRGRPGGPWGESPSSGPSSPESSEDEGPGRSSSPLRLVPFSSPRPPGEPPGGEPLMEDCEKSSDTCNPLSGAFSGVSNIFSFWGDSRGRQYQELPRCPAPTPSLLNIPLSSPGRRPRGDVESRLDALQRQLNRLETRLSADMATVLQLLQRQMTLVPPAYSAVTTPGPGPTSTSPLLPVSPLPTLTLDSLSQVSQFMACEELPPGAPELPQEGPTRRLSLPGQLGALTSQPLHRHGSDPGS
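Further: peak tail current of the secondary pulse compared with the same well before compound.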

SMILES	hERG current change (%, negative = inhibition) at 10uM [%]
O=C(NCCCN1CCCCCC1)C1CC(=O)N(C2CCCC2)C1 (stereo not shown)	5.99
CC(=O)Nc1ccc(NC(=O)C(C)OC(=O)C2CC(=O)N(CCc3ccccc3)C2)cc1 (stereo not shown)	14.4
N#Cc1ccc(C(=O)Nc2nc3ccccc3[nH]2)cc1	19
Cc1ccc(S(=O)(=O)N2CCN(C(=O)c3ccc(-n4cncn4)c([N+](=O)[O-])c3)CC2)cc1C	-72.7
O=C(N/N=C/c1ccc([N+](=O)[O-])o1)c1cc(-c2ccncc2)nc2ccccc12	-62.9
Cc1c(CCOC(=O)c2ccccc2)sc[n+]1Cc1ccccc1.[Cl-]	-32.7
Cc1ccc(NC(=O)C(=O)NCCN2CCN(C(=S)Nc3ccccc3)CC2)cc1	-19.1
O=C(CCC(=O)N1CCOc2ccc(Cl)cc21)NCCCN1CCN(Cc2ccccc2)CC1	-73.2
Cc1ccccc1NC(=O)CSc1nnc(-c2ccco2)c(-c2ccco2)n1	-53.9
COc1cccc(-c2sc3ccc(OC)cc3c2C#CCCO)c1	-7.87
COc1ccc(/C=C(\NC(=O)c2ccccc2)C(=O)NCCC(=O)O)cc1	26.3
Cc1ccc(N2CCN(CCCCN3C(=O)C4CCCN4C3=O)CC2)cc1.Cl (stereo not shown)	-23.9
CC1CCN(CC(O)COCCOc2ccc(Br)cc2)CC1.Cl (stereo not shown)	-64.3
Cc1ccc(-n2c3c(c(O)c(-c4ccccc4)c2=O)C(=O)CC(C)(C)C3)cc1	-55.2
COc1ccc(NC(=O)CN(C)C(=O)C2CC(=O)N(Cc3ccc(C)cc3)C2)cc1 (stereo not shown)	4.41
CCOc1ccc(-c2nnn(CC(=O)N3CCCC3)n2)cc1OCC	13.8
COC(=O)C1=C(c2ccc(F)cc2F)C[C@@H]2CC[C@H]1N2C(=O)NC1Cc2ccccc2C1	-16.9
COc1cccc(Nc2nc(-c3sc(N)nc3C)cs2)c1	-18.2
O=C(CCC(=O)N1CCOc2ccccc21)NC1CCN(Cc2ccccc2)CC1	-51
CSc1cccc(CN2CCCC(C(=O)Nc3cccc(-n4cccn4)c3)C2)c1 (stereo not shown)	-28.6
Cc1ccc(N2CC(C(=O)NCc3nnnn3-c3ccc(C)c(C)c3)CC2=O)cc1 (stereo not shown)	-19.8
Cc1cc(C)cc(NC(=O)c2cnn(-c3ccccc3)c2C2CCNCC2)c1.Cl	-19.7

SMILES	hERG current change (%, negative = inhibition) at 10uM [%]
CCN(CC(=O)NCc1cccs1)C(=O)c1ccc(S(=O)(=O)Nc2ccccc2Cl)cc1	-26.8
c1ccc(-c2nc(N3CCOCC3)c3ccccc3n2)nc1	-15.9
COc1ccccc1/C=C/C=N/N1CCN(c2ccccn2)CC1	-2.4
CCCn1c(=O)c(C(=O)c2ccccc2)nc2ccccc21	-27.4
OC(COc1ccc2ccccc2c1Cl)CN1CCOCC1 (stereo not shown)	-24.5
CCCS(=O)(=O)N1CCCC(C(=O)NCc2ccc(C)cc2)C1 (stereo not shown)	4.91
Fc1ccccc1NC(=S)N1CCN(C/C=C/c2ccccc2)CC1	-23.4
CC1CCc2sc(C(=O)NCCCn3ccnc3)cc2C1 (stereo not shown)	-1.07
O=C(Cc1cccs1)NCCn1ccc2ccccc21	-6.95
COc1ccc(CCN(C)C(=O)Cc2ccc(-c3ccccc3)cc2)cc1OC	-0.187
O=C(C1=C[C@H](c2ccc(Br)cc2)C[C@H](OCc2ccc(CO)cc2)O1)N1CCN(Cc2ccc3c(c2)OCO3)CC1	-19.8
O=C(CCCOc1ccccc1)NCCc1ccccc1	-3.36
O=C(c1cc(-c2ccco2)nc2ccccc12)N1CCN(Cc2ccccc2)CC1	-42.8
Br.C=CCn1c(=N)n(CC(=O)c2cccc([N+](=O)[O-])c2)c2ccccc21	-56.7
Cc1cccc(NC(=O)OC2CN3CCC2CC3)c1 (stereo not shown)	-9.77
O=C(Nc1cccc(F)c1)C1CCN(C(=O)Cc2ccccc2)CC1	-7.55
O=C(Nc1cccc(F)c1)c1cc(S(=O)(=O)N2CCOCC2)ccc1N1CCCC1	-34.2
CC(C)CNC(=O)C1CCCN(S(=O)(=O)c2ccc(-n3cnnn3)cc2)C1 (stereo not shown)	-0.697
CCc1ccc(N2CC(C(=O)OCC(=O)Nc3ccc([N+](=O)[O-])cc3)CC2=O)cc1 (stereo not shown)	-36.9
CCOc1cc(N2CCOCC2)c(OCC)cc1NC(=O)CN1C(=O)N(C)C2(CCCCC2)C1=O	-23.5
Cc1ccc(OCC(=O)N(Cc2cccs2)C2CCS(=O)(=O)C2)cc1C (stereo not shown)	4.21
Cc1cccc(S(=O)(=O)C(C#N)c2nc3ccccc3nc2N2CCCC2)c1 (stereo not shown)	-18.4

SMILES	hERG current change (%, negative = inhibition) at 10uM [%]
NC(=O)c1ccc(SCC(=O)OCC(=O)N2CCN(C(=O)c3ccco3)CC2)c([N+](=O)[O-])c1	23.3
O=C(NCC1CCCO1)C1CCN(C2CCN(C(=O)CC3CCCC3)CC2)CC1 (stereo not shown)	-10
COC(=O)C1=C[C@@H](C(=O)OC)[C@@H]2C3=C(C(=O)[C@]2(CC(C)C)NC(=O)c2ccccc2)[C@H](C)n2c(=O)n(-c4ccccc4)c(=O)n2[C@@H]3C1	-8.87
c1coc(CSc2ncnc3c2oc2ccccc23)c1	13.9
CCOc1ccc(S(=O)(=O)Nc2ccc(C(=O)NCC3(N4CCCCC4)CCCCC3)cc2)cc1	-45.8
Cc1ccc(C2c3[nH]c4ccccc4c3C[C@H]3C(=O)N(c4ccccc4C(=O)NCCN4CCOCC4)C(=O)N23)cc1 (stereo partly shown)	-24.9
CCc1ccc2oc(C(=O)N3CCN(c4ccccc4OC)CC3)cc(=O)c2c1	-68.7
C=CCn1c(SCc2c(F)cccc2Cl)nnc1-c1ccco1	-19.3
Nn1c(COc2ccc(Cl)cc2)nc2ccccc2c1=O	-34.8
OCC1(CCOc2ccccc2)CCN(Cc2ccccc2OC(F)F)CC1	-72.5
CCOc1ccccc1CNC(=O)CCNS(=O)(=O)c1ccc2[nH]c(=O)oc2c1	-2.89
Cc1ccc(-n2c3c(cc(C(=O)NCc4ccco4)c2=O)C(=O)CCC3)cc1	-53.8
CCN(CC(=O)NCc1cccs1)C(=O)/C=C/c1ccc(OC)c(OC)c1	-23.5
O=C(N/N=C/c1ccc(O)cc1)c1ccc(COc2cc(Cl)ccc2Cl)o1	7.07
COc1ccccc1Nc1nc(N)nc(CSc2ncccn2)n1	-24.2
Cc1ccc(C(=O)N/C(=C\c2ccco2)C(=O)NCCCn2ccnc2)cc1	-64.3
CCn1c(SCC(=O)c2ccc(Cl)cc2)nnc1-c1cccs1	-10.8
Cc1c(Cl)c([N+](=O)[O-])nn1CC(=O)Nc1ccc2c(c1)OCO2	18.4
O=C(CN1CCOCC1)Nc1c2c(nc3ccccc13)N(Cc1ccccc1)CC2.O=C(O)C(=O)O	-68.9
O=C(Nc1cccc(-c2cccc(F)c2)c1)C1CCN(C2CCOCC2)CC1	-75
CC1C(=O)NN=C1C(=O)N/N=C/c1cccs1 (stereo not shown)	17.3
COc1ccc(Br)cc1-c1nc2c(c(=O)[nH]c(=O)n2Cc2ccccc2)n1C	5.42

SMILES	hERG current change (%, negative = inhibition) at 10uM [%]
COC(=O)CC(NC(=S)NC(=O)c1ccccc1)c1ccc(Br)cc1 (stereo not shown)	6.8
CCOC(=O)c1c(NC(=S)N2CCCCC2)sc2c1CCN(C(=O)OCC)C2	-1.16
CCOC(=O)c1cnn(-c2ccccc2)c1NC(=O)CSc1nnc(-c2cccs2)n1CC	-69.5
N#Cc1nc(-c2ccc(F)cc2)oc1NCCN1CCOCC1	-0.823
Cc1c(C(=O)N2CCC3(CC2)CC(=O)c2ccccc2O3)cccc1[N+](=O)[O-]	-83.2
O=C(NC1CCCCC1)N1CCc2[nH]c3ccccc3c2C1	3.15
CCN(CC)c1ccc(S(=O)(=O)N(CC)CC)cc1NC(=O)C1CCCC1	-13.6
COc1ccc2cc3cc(C(=O)NCc4ccccn4)oc3nc2c1	12.1
COc1ccccc1NS(=O)(=O)c1ccc(Cl)c(NC(=O)c2sc3cc(Cl)ccc3c2Cl)c1	22.1
COc1ccccc1N1CCN(C2CCCN(C(=O)c3cccc(-c4ccco4)c3)C2)CC1 (stereo not shown)	-36.1
COc1ccc(CCN(C)C(=O)c2cc(-c3ccccc3)nc3ccccc23)cc1OC	-4.79
Cc1c(C(=O)NCCc2ccccc2)oc2ccc(S(=O)(=O)N3CCOCC3)cc12	-19.1
CCN(C(=O)c1ccc(Cl)c([N+](=O)[O-])c1)c1ccccc1	-5.95
O=C(NC(=S)NNS(=O)(=O)c1ccc(Cl)cc1)c1cccnc1	18.6
COc1cc(C(O)CN)ccc1O.Cl (stereo not shown)	3.21
CC(C)Cc1ccc(CN2CCCC(NC(=O)CCCN3CCCC3=O)C2)cc1 (stereo not shown)	-25.8
Cc1nccn1Cc1ccccc1	25.1
CCOc1ccccc1N(CC(=O)Nc1ccc(OC)cc1OC)S(=O)(=O)c1ccccc1	14.6
Cc1ccc(CN2C(=O)CCC2C(=O)NCCN(CC(C)C)CC(C)C)cc1 (stereo not shown)	-13.4
CCN(CC)S(=O)(=O)c1cc(C(=O)Nc2ccncc2)ccc1Cl	-66.3
Cc1ccccc1Nc1nc(N)nc(CN2CCN(c3ccccn3)CC2)n1	-66.6
Clc1ccc(-c2noc(/C=C/c3ccccc3)n2)cc1	18.2
